Assay results published in the supplement of paper PMC6411743.
± gives the standard deviation of the averaged measurements. Of roughly 5,400 targets only a part is listed; those with the largest changes were picked by preference.

Compound: Nc1nc2c(ncn2[C@@H]2O[C@H](COP(=O)(O)OP(=O)(O)OP(=O)(O)O)[C@@H](O)[C@H]2O)c(=O)[nH]1 [guanosine triphosphate]
Test: NP40-soluble protein abundance relative to vehicle (solubility fold change) (ratio); higher = more soluble protein in presence of GTP
In short: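 Jurkat crude lysate (Dounce-homogenised) was treated with eight concentrations from 0.1 to 10 mM for 10 min at room temperature, then 3 min at 37 °C. It was solubilised with 0.8% NP40 and benzonase (60 min, 4 °C) and ultracentrifuged, and the supernatant was TMT-labelled for LC-MS/MS. Intensities were vsn-normalised, and the value is the fold change against the NP40-processed vehicle per replicate, from three independent experiments.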

Chain of UniProt P35606 (P35606 whole entry): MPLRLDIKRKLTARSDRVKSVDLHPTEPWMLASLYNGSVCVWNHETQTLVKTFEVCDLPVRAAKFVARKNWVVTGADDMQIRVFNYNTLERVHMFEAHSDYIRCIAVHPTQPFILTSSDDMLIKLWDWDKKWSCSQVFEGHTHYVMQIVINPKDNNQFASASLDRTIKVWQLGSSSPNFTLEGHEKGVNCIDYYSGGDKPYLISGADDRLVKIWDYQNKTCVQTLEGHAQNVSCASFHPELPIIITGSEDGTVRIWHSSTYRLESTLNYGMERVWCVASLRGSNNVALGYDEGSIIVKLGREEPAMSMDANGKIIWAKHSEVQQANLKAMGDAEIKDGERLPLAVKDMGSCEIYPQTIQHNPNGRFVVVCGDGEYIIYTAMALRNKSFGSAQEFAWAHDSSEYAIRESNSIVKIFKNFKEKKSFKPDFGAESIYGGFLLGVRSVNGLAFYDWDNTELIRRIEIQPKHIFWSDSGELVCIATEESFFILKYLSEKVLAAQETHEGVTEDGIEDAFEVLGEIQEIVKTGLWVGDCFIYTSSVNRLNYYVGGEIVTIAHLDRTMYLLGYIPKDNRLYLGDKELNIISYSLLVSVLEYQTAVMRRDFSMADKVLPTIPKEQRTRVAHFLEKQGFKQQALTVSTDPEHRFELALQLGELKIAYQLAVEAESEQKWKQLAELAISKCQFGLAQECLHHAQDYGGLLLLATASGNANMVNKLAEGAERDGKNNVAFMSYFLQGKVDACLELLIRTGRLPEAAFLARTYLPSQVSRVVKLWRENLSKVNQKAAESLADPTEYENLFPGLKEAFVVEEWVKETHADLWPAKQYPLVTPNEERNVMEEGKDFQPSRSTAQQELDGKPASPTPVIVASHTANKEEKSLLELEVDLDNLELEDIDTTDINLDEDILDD
Chain of UniProt P09651 (P09651 whole entry): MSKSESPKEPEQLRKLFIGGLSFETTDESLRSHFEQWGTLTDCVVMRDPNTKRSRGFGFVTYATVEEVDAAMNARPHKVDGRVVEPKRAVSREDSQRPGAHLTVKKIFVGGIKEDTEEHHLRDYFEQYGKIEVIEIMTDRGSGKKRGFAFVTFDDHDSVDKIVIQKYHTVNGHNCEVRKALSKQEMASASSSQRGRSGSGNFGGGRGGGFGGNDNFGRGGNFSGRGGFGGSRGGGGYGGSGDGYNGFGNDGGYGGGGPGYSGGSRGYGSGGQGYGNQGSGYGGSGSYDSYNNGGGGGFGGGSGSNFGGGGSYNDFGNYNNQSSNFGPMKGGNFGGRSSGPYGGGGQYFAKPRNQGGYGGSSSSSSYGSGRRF
Chain of UniProt O15260 (O15260 whole entry, one chain of several): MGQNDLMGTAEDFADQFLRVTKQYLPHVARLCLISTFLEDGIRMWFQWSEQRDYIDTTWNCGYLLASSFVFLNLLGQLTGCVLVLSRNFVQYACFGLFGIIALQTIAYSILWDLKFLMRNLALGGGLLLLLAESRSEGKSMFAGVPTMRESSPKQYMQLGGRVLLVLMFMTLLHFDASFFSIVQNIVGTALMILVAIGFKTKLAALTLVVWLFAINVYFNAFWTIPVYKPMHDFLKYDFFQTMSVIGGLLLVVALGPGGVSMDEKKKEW
Chain of UniProt P38935 (P38935 whole entry): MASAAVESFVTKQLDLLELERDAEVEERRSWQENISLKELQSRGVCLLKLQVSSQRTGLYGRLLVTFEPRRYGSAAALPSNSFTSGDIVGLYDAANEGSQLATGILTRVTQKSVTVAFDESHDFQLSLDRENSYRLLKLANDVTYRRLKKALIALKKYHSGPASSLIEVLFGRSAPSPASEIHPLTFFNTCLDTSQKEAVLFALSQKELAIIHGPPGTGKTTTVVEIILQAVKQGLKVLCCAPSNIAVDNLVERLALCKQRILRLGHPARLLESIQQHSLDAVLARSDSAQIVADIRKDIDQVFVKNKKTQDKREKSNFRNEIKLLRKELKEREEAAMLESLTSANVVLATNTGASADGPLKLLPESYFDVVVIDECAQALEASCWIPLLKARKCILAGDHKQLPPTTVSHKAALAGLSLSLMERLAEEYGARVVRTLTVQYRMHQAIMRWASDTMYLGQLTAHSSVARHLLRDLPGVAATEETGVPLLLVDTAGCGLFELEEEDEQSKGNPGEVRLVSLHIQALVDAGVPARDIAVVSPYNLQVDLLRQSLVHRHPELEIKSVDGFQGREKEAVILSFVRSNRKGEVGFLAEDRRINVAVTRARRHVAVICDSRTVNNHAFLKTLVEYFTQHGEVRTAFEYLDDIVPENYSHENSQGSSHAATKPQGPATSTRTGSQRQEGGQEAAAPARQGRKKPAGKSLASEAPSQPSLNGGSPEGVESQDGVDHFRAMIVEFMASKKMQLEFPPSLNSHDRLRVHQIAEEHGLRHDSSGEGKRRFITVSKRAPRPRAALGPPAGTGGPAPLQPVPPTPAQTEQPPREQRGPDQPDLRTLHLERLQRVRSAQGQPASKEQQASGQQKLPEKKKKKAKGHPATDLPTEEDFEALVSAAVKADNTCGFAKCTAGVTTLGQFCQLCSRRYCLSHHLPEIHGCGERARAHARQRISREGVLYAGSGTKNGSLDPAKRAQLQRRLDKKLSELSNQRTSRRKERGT
Chain of UniProt P16401 (P16401 whole entry): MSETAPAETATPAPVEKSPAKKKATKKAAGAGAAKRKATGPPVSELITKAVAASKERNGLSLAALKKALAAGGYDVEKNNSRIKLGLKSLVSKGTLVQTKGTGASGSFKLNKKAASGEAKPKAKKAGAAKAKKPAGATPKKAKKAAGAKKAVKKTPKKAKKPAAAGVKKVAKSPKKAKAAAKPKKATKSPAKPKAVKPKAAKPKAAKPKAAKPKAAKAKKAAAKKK
Chain of UniProt O43399 (O43399 whole entry): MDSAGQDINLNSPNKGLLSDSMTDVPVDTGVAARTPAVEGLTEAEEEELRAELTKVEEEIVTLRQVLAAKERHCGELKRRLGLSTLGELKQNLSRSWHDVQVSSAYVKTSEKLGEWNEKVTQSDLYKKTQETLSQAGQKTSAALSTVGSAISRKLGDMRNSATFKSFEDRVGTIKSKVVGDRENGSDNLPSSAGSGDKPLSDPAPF
Chain of UniProt P46109 (P46109 whole entry): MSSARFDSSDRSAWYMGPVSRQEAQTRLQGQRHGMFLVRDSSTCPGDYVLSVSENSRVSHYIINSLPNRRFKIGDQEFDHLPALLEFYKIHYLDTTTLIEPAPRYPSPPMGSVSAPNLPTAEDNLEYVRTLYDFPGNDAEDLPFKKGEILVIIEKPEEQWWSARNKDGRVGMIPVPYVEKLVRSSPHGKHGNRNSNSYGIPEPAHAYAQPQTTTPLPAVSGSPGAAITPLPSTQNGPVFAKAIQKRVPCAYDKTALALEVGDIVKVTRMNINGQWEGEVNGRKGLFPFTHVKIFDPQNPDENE
Chain of UniProt O76003 (O76003 whole entry): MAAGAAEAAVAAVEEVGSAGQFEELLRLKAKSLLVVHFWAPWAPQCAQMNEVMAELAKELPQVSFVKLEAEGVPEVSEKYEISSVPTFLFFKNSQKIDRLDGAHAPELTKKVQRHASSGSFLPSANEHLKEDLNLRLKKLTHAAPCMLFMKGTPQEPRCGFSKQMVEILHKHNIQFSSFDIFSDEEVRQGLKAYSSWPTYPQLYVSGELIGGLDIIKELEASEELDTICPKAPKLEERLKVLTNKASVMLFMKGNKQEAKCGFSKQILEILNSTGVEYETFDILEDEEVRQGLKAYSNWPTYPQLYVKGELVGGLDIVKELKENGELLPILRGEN
Chain of UniProt O00418 (O00418 whole entry): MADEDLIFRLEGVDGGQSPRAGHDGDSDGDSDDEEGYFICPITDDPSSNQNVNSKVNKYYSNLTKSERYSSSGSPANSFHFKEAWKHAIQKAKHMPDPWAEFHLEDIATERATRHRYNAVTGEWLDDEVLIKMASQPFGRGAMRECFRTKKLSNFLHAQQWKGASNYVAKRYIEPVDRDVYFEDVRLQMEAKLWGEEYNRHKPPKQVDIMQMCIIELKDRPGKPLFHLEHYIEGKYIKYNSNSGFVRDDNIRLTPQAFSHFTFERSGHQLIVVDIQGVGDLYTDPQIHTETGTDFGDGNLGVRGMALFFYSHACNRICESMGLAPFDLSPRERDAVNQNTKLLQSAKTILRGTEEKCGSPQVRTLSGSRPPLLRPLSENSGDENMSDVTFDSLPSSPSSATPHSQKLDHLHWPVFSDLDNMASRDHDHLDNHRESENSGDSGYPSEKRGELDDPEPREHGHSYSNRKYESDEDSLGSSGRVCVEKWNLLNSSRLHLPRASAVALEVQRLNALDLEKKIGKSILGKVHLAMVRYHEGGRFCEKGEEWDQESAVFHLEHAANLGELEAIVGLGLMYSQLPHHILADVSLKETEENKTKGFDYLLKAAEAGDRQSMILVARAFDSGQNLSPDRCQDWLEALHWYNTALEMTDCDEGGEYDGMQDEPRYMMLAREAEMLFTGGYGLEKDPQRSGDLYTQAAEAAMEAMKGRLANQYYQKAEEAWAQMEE
Chain of UniProt O75531 (O75531 whole entry): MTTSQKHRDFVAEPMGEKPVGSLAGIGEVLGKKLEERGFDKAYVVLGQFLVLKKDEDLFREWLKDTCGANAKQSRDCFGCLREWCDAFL
Chain of UniProt P54577 (P54577 whole entry): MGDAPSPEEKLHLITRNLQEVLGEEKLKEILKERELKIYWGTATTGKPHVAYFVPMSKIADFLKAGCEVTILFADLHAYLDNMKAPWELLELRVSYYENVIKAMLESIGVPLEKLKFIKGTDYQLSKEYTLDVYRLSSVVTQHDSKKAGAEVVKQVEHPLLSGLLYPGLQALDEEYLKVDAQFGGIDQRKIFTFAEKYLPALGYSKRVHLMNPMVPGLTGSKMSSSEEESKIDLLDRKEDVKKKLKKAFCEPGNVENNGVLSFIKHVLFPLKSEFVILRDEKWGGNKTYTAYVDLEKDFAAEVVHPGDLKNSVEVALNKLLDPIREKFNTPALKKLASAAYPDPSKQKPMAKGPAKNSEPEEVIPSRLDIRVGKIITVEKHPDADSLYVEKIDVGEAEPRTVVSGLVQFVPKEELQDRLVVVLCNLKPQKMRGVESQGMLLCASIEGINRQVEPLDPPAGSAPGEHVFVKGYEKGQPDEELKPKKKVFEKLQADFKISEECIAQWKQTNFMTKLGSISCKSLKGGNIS

Target	NP40-soluble protein abundance (concentration: 0.1mM)	NP40-soluble protein abundance (concentration: 0.5mM)	NP40-soluble protein abundance (concentration: 1mM)	NP40-soluble protein abundance (concentration: 2mM)	NP40-soluble protein abundance (concentration: 4mM)	NP40-soluble protein abundance (concentration: 6mM)	NP40-soluble protein abundance (concentration: 8mM)	NP40-soluble protein abundance (concentration: 10mM)
EEF2K (UniProt O00418)	0.988 ± 0.074	1.01 ± 0.058	0.944 ± 0.02	0.954 ± 0.044	0.913 ± 0.028	0.951 ± 0.052	0.949 ± 0.068	0.941 ± 0.039
RBM34 (UniProt P42696)	1.08 ± 0.0039	1.05 ± 0.034	1.14 ± 0.028	1.23 ± 0.065	1.41 ± 0.066	1.57 ± 0.12	1.68 ± 0.12	1.83 ± 0.066
IGHMBP2 (UniProt P38935)	1.07 ± 0.072	1.09 ± 0.1	1.14 ± 0.099	1.26 ± 0.17	1.44 ± 0.26	1.6 ± 0.27	1.7 ± 0.43	1.92 ± 0.48
UniProt O00567	1.05 ± 0.035	1.03 ± 0.046	1.1 ± 0.087	1.23 ± 0.075	1.55 ± 0.12	1.75 ± 0.12	2.06 ± 0.14	2.48 ± 0.13
UniProt O60861|O60861-1|O60861-4	1 ± 0.02	1.01 ± 0.071	1.01 ± 0.047	0.94 ± 0.063	0.935 ± 0.035	0.929 ± 0.04	0.978 ± 0.046	0.888 ± 0.06
J3KPS0|Q9NXW2|Q9NXW2-2 (UniProt Q9NXW2)	1.01 ± 0.065	0.995 ± 0.088	0.984 ± 0.083	0.935 ± 0.064	0.913 ± 0.066	0.918 ± 0.1	0.967 ± 0.082	0.925 ± 0.063
UniProt P35606|P35606-2	1.04 ± 0.075	1.07 ± 0.11	0.994 ± 0.089	1.04 ± 0.12	1.04 ± 0.12	1.03 ± 0.12	1.01 ± 0.097	0.984 ± 0.087
J3QT87|Q96SW2|Q96SW2-2 (UniProt Q96SW2)	1.07 ± 0.084	1.07 ± 0.1	0.979 ± 0.034	1.03 ± 0.12	1.05 ± 0.061	1.04 ± 0.1	0.946 ± 0.047	0.931 ± 0.039
POLR2E (UniProt P19388)	1.06 ± 0.11	1.09 ± 0.11	1.15 ± 0.16	1.19 ± 0.18	1.22 ± 0.18	1.19 ± 0.19	1.16 ± 0.16	1.11 ± 0.16
BANF1 (UniProt O75531)	1.42 ± 0.34	2.98 ± 1.1	5.2 ± 3	5.54 ± 3.3	5.21 ± 3.3	5.08 ± 3	4.35 ± 2	5.71 ± 3.2
MCM2 (UniProt P49736)	1.01 ± 0.052	1.07 ± 0.071	0.975 ± 0.074	0.985 ± 0.099	0.974 ± 0.1	0.983 ± 0.1	0.944 ± 0.083	0.929 ± 0.074
HIST1H1B (UniProt P16401)	0.956 ± 0.023	0.937 ± 0.02	1.09 ± 0.037	1.15 ± 0.014	1.22 ± 0.042	1.272 ± 0.012	1.22 ± 0.039	1.73 ± 0.19
UniProt O15260|O15260-2|Q5T8U5	1.13 ± 0.021	1.03 ± 0.05	1.05 ± 0.022	1.01 ± 0.07	1.04 ± 0.074	0.956 ± 0.055	1.03 ± 0.044	0.953 ± 0.03
J3KQL8|Q9BQE5 (UniProt Q9BQE5)	0.987 ± 0.019	1.01 ± 0.041	0.984 ± 0.054	0.956 ± 0.058	0.917 ± 0.044	0.982 ± 0.05	0.957 ± 0.045	0.928 ± 0.051
TIMM23 (UniProt O14925)	0.979 ± 0.016	0.902 ± 0.037	0.856 ± 0.016	0.892 ± 0.02	0.904 ± 0.043	0.877 ± 0.026	0.838 ± 0.046	0.898 ± 0.042
UniProt P09651|P09651-2	1.03 ± 0.067	1.11 ± 0.082	1.17 ± 0.11	1.16 ± 0.065	1.16 ± 0.08	1.22 ± 0.089	1.3 ± 0.22	1.25 ± 0.16
GLRX3 (UniProt O76003)	0.92 ± 0.052	0.946 ± 0.058	0.934 ± 0.068	0.882 ± 0.088	0.864 ± 0.075	0.885 ± 0.085	0.885 ± 0.035	0.871 ± 0.081
UniProt O43399|O43399-5|O43399-7	0.814 ± 0.11	0.76 ± 0.039	1 ± 0.15	0.946 ± 0.028	0.91 ± 0.03	0.916 ± 0.033	0.875 ± 0.16	1.08 ± 0.15
GSTM2 (UniProt P28161)	1.03 ± 0.058	0.947 ± 0.051	1 ± 0.1	0.976 ± 0.085	0.956 ± 0.1	0.932 ± 0.11	0.886 ± 0.091	0.899 ± 0.12
NUDT21 (UniProt O43809)	1.11 ± 0.12	1.39 ± 0.12	1.64 ± 0.21	1.86 ± 0.31	2.02 ± 0.39	2.04 ± 0.35	1.97 ± 0.25	2.07 ± 0.44
CRKL (UniProt P46109)	0.973 ± 0.029	0.958 ± 0.058	0.967 ± 0.092	0.932 ± 0.073	0.921 ± 0.076	0.906 ± 0.089	0.923 ± 0.093	0.876 ± 0.086
UniProt P51532|P51532-2|P51532-3|P51532-4|P51532-5|Q9HBD4	1.016 ± 0.0073	1.07 ± 0.045	1.1 ± 0.083	1.15 ± 0.13	1.19 ± 0.15	1.2 ± 0.17	1.24 ± 0.23	1.21 ± 0.21
YARS (UniProt P54577)	0.952 ± 0.037	0.969 ± 0.029	0.92 ± 0.042	0.878 ± 0.048	0.864 ± 0.061	0.874 ± 0.048	0.872 ± 0.043	0.849 ± 0.066
P15531-2|P22392-2|Q32Q12 (UniProt Q32Q12+P22392+P15531)	0.983 ± 0.029	0.946 ± 0.049	0.903 ± 0.045	0.909 ± 0.068	0.9 ± 0.017	0.878 ± 0.04	0.822 ± 0.06	0.839 ± 0.025
UniProt P49588|P49588-2	0.95 ± 0.017	0.981 ± 0.025	0.928 ± 0.032	0.895 ± 0.034	0.876 ± 0.043	0.905 ± 0.041	0.877 ± 0.04	0.848 ± 0.052
GNL1 (UniProt P36915)	1.05 ± 0.023	1.03 ± 0.019	0.972 ± 0.033	0.95 ± 0.015	0.9647 ± 0.0095	0.944 ± 0.02	0.959 ± 0.045	0.906 ± 0.061
PPT1 (UniProt P50897)	0.888 ± 0.06	0.859 ± 0.12	0.968 ± 0.083	0.872 ± 0.12	0.873 ± 0.068	0.887 ± 0.11	0.876 ± 0.059	0.861 ± 0.099
UniProt O60830|O60830-2|V9GYS0	1.82 ± 0.63	1 ± 0.039	0.957 ± 0.15	1.01 ± 0.13	1 ± 0.11	0.969 ± 0.13	0.942 ± 0.051	0.955 ± 0.045
